Measurements taken from PubChem BioAssay AID504832 (National Center for Advancing Translational Sciences (NCATS), 2011).
In all, about 310,000 compounds went through this assay and about 18,000 (5.8%) were called active. Where a call stands in place of a potency, no number is given. Roughly 22% stayed inconclusive and do not appear here. Calls follow the shape of the dose curve; as a rule, active = well fitted inhibition curve with a large enough effect; inconclusive = small, poorly fitted or top-dose-only effect, or another doubt; inactive = no such curve, though single readings can be large or run the other way. Many of the other results were omitted from the sample, so actives are more common in it than they were. Non-standard residues stand in square brackets, D forms with d. Residues, ends and D or L forms follow the SMILES beside them. *: point of attachment. PhAc = O=C(Cc1ccccc1)*

assay: Primary qHTS for delayed death inhibitors of the malarial parasite plastid, 48 hour incubation; details: P. falciparum luciferase growth in erythrocytes; series mostly up to 28.7 µM
Procedure, shortened: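 Luminescence readout; reporter = integrated firefly luciferase in P. falciparum. RBC culture at 2% hematocrit, 0.1% parasitemia final, 37 C/5% CO2; decreased signal taken as growth inhibition.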
Potency is read from the fitted curve at half-maximal effect.

SMILES | Potency | activity change, negative = inhibition
COc1ccc(CNC(=O)Cc2ccc(-c3ccccc3)cc2)cc1OC | inactive | 
Cc1ccc(C(=O)NCC(=O)O)cc1S(=O)(=O)N1CCCCC1 | inactive | 
COCCNc1nc(N)c([N+](=O)[O-])c(NCCO)n1 | inactive | 
CCCCn1c(CCCNC(=O)CC)nc2ccccc21 | inactive | 
c1ccc(-c2cnc(CN3CCN(c4ccccc4)CC3)o2)cc1 | inactive | 
Fc1cc(Br)ccc1NC(=S)Nc1cccnc1 | inactive | 
Brc1ccc(Nc2c3c(nc4ncnn24)CCC3)cc1 | 0.586 µM (active) | 
Cn1c(N2CCOCC2)c(C=O)c2ccccc21 |  | 37.2% [at 0.00184 µM] (inactive)
Cn1nnnc1SCC(=O)N1CCN(C(c2ccccc2)c2ccccc2)CC1 | 9.28 µM (active) | 
COc1cccc(NC(=O)c2cc(S(=O)(=O)N3CCc4ccccc43)cn2C)c1 | inactive | 
Cc1cc(C)c2nc3nc(C)cc(C)c3c(N)c2c1 | 2.33 µM (active) | 
Cn1cc[n+](C)c1COc1ccc(C=O)cc1 | inactive | 
CC1(C(=O)OCC(=O)Nc2ncc(Cl)cc2Cl)CC1(Cl)Cl (configuration not stated) | inactive | 
Clc1ncn(CCOc2ccccc2)c1Cl | inactive | 
COCC1CCN(C(=O)C2CCC(=O)N(CC3CCCCC3)C2)CC1 (configuration not stated) | inactive | 
CC(=O)c1cccc(OCc2cc(C(=O)NC(C)Cc3cccnc3)no2)c1 (configuration not stated) | inactive | 
CC(=O)N1CCN(CC(=O)Nc2ccc(C)c(F)c2)CC1 |  | -12.4% [at 0.00184 µM] (inactive)
CC1CCCN(CC(=O)Nc2cc(Cl)ccc2Oc2ccccc2)C1 (configuration not stated) | 14.7 µM (active) | 
COc1ccc(Cl)cc1NC(=O)CNc1ccccc1F | inactive | 
COc1ccc(OC)c(NC(=O)CSc2nc3cccnc3n2C)c1 | inactive | 
CCn1c(O)c(N=NC(=O)c2cccc(S(=O)(=O)N3CCCCC3)c2)c2ccccc21 | 11.7 µM (active) | 

SMILES | Potency | activity change, negative = inhibition
COc1ccc(-c2nnc(NC(=O)CS(=O)(=O)c3ccc(Cl)cc3)o2)c(OC)c1 | inactive | 
COc1cccc(-c2noc(C3CCCN(C(=O)c4ccc(F)cc4)C3)n2)c1 (configuration not stated) | inactive | 
Cc1c(NC(=O)c2c([N+](=O)[O-])cnn2C)c(=O)n(-c2ccccc2)n1C | inactive | 
Cn1cccc1-c1nc2ccccc2n1C | inactive | 
Cn1c(=O)c2[nH]c(NCC3CCCO3)nc2n(-c2ccccc2)c1=O (configuration not stated) | inactive | 
CCOC(=O)c1c(NC(=O)CSc2nnc(C)c(=O)[nH]2)sc2c1CCC2 | inactive | 
Cc1ccnc(N2CCCC(C(=O)NC3CC3)C2)n1 (configuration not stated) | inactive | 
CC1(C)NC(=O)N(CC(=O)N2CCN(S(=O)(=O)c3ccccc3F)CC2)C1=O | inactive | 
O=C(NC1CCCCC1)c1ccc2c(=O)n(CC3CCCO3)c(=O)[nH]c2c1 (configuration not stated) | inactive | 
CC(=O)NCCn1c(SCC(=O)Nc2ccc(C)cc2)nc2ccccc2c1=O | inactive | 
O=C1C=C(c2cccc(Cl)c2O)C[C@@H](c2ccc(F)cc2)C1 | 2.08 µM (active) | 
Cn1c(SCC(=O)Nc2cccc(O)c2)nnc1-c1ccc(S(=O)(=O)N2CCOCC2)cc1 | inactive | 
Cc1nc(CN(C)C(=O)CC2C(=O)NCCN2Cc2ccc(F)cc2)cs1 (configuration not stated) | inactive | 
CC(C)Cn1c(N)c(C(=O)COC(=O)C2CCCN2C(=O)c2cccs2)c(=O)n(C)c1=O (configuration not stated) | inactive | 
CC1CCN(S(=O)(=O)c2ccc3c(ccn3CC(=O)O)c2)CC1 | inactive | 
Cc1ccc(NC2CCCN(C(=O)CCc3cn[nH]c3)C2)cc1C (configuration not stated) | inactive | 
CCOC(=O)c1c(NC(=S)NC)sc2c1CCCC2 | 9.28 µM (active) | 
CCOC(=O)/C(C#N)=C/c1ccc(N2CCN(Cc3ccccc3)CC2)cc1 | inactive | 
C=CCSc1nc2c(c(=O)[nH]c(=O)n2C)n1Cc1ccccc1 | inactive | 
Cc1cc(Br)ccc1NC(=O)CN(C)C(=O)CN1C(=O)NC2(CCCC2)C1=O | inactive | 
Cc1ccc(NC(=O)NC2CCCCC2)cc1S(=O)(=O)N1CCOCC1 | inactive | 

SMILES | Potency | activity change, negative = inhibition
CCCCn1c(N)c(N(Cc2ccccc2OC)C(=O)COc2cc(C)ccc2Cl)c(=O)[nH]c1=O | inactive | 
O=S(=O)(c1ccccc1)N(Cc1cccc(F)c1)c1ccccc1 | inactive | 
Cc1nnc(N/N=C/c2ccccn2)[nH]c1=O | 2.33 µM (active) | 
CCN(CC)CCNCc1ccc(OCc2ccc(Cl)nc2)c(OC)c1 | 10.4 µM (active) | 
O=C(CN(C(=O)c1csnn1)c1cccc(Cl)c1)NC1CCCC1 | inactive | 
Cc1cccc(OCC(=O)Nc2ccc(C(=O)O)cc2NC(=O)COc2cccc(C)c2)c1 | inactive | 
CC(C)C[C@@H](NC(=O)[C@H]1CCCN1C(=O)Cc1ccccc1)C(N)=O (PhAc-[dP]-[dL]-NH2) |  | 8.09% [at 0.00184 µM] (inactive)
COCCNC(=O)c1ccccc1NS(=O)(=O)c1ccc(C)c([N+](=O)[O-])c1 | inactive | 
O=S(=O)(c1ccccc1)c1nc(Cc2ccccc2)oc1N1CCOCC1 | inactive | 
Cc1cc(C)c(C#N)c(SCc2ccc3c(c2)OCO3)n1 | inactive | 
Cc1cccc(NC(=O)c2cc(S(=O)(=O)N3CCC4(CC3)OCCO4)ccc2F)c1 | inactive | 
COc1cc(OC)c(N2CC(C(=O)Nc3cc(Cl)ccc3N3CCOCC3)CC2=O)cc1Cl (configuration not stated) | 11.7 µM (active) | 
Cc1ccc(NC(=O)Cn2nnc(C(=O)NCc3ccco3)c2N)c(C)c1 | inactive | 
CN(C)CCOc1ccc(Cl)cc1C(C)(C)C | inactive | 
CCOC(=O)c1c(CN2CCOCC2)n(-c2ccccc2)c2ccc(O)cc12 | 10.4 µM (active) | 
CC1(C)CCc2nc(SCc3ccccc3)c(C#N)cc2C1 | 5.22 µM (active) | 
COc1ccc(NC(=O)CCNC(=O)Cn2ccc3ccccc3c2=O)c(OC)c1 | inactive | 
Cc1ccc(S(=O)(=O)N(C)C)cc1NC(=O)C(C)OC(=O)c1ccc2ccccc2n1 (configuration not stated) | inactive | 
Cc1ccc(S(=O)(=O)CC(=O)NC(C)c2ccccc2)cc1 (configuration not stated) | inactive | 
Cc1oc(-c2ccccc2F)nc1CS(=O)CC(=O)NCCN1CCCCC1C (configuration not stated) | inactive | 
